The source of these data is PubChem BioAssay (EPA / NIEHS).

Read-out in assay [1]: xenobiotic metabolism (CYP1A1), CYP1A1 (gene 1543)
Description: CLD_CYP1A1_6hr: CellzDirect (CLD) Gene Expression Assay for xenobiotic metabolism (CYP1A1) at 6 hours (AID 2283661).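 For AC50: potency for transcript induction above DMSO vehicle baseline.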 Put shortly: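 Read-out 6 h post-dose: qNPA chemiluminescent quantitation of transcript induction against 0.2% DMSO. Cells were cultured primary human hepatocytes from two separate donor preparations; phase-contrast morphology annotated apparent cytotoxicity.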

Assay [2] concerns Thyroperoxidase (TPO), gene 54314. Description: CCTE_Simmons_AUR_rTPO: CCTE's Amplex UltraRed Assay for Thyroperoxidase (TPO) Inhibition, Simmons Lab (AID 2283662).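 For AC50: potency for loss of signal meaning inhibition of peroxidase activity.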 The method in brief:
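Rat thyroid microsomes (5 ug protein) were incubated with test compound (8 concentrations, 5 nM–87.5 uM final, 0.5% DMSO), 25 uM Amplex UltraRed and 300 uM H2O2 in 200 mM phosphate buffer for 30 min at 37C in the dark; fluorescence read at 544/590 nm.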

Assay [3] can be described thus: CCTE_Simmons_CellTiterGLO_HEK293T: Viability Assessment in CCTE's Assays for Thyroperoxidase (TPO) Inhibition, Simmons Lab (AID 2283665).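 For AC50: cells exposed to compound for 24 h before readout; actives reduce ATP signal below DMSO vehicle meaning cytotoxicity.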 The method in brief:
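Luminescent ATP readout (CellTiter-Glo, 20 min at room temperature) after 24 hr exposure of HEK293T cells to 5 nM–87.5 uM final compound; signal loss relative to DMSO vehicle indicated cytotoxicity; dichlone titrated as positive control.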

Assay [4] can be described thus: Tanguay_ZF_120hpf_TR_legacy: (Legacy) Oregon State University Tanguay Lab 120 Hour Post-fertilization zebrafish Assay for Touch Response (AID 2283667). The method in brief:
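Binary touch-response call at 120 hpf, analysed as gain of signal versus DMSO baseline. Wild-type 5D larvae, static exposure at 28C, 0.64% DMSO final; 5uM trimethyltin chloride as positive control.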

A short description of assay [5]: CLD_ACTIN_24hr: CellzDirect (CLD) Gene Expression Assay for Baseline Control (Actin) at 24 hours (AID 2283670). The method in brief: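 This 24 h qNPA (S1 nuclease protection, chemiluminescence) actin transcript readout in cultured human liver primary cells serves as baseline control. Signal is fitted upward relative to 0.2% DMSO; chemicals tested at multiple concentrations across two donor preparations.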

Read-out in assay [6]: ABC Transporter (ABCB11), ABCB11 (gene 8647)
The assay can be described thus: CLD_ABCB11_6hr: CellzDirect (CLD) Gene Expression Assay for ABC Transporter (ABCB11) at 6 hours (AID 2283675).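 Note: hits raise ABCB11 mRNA level so AC50 marks induction.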 Put shortly:
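Read-out was ABCB11 mRNA gain of signal by quantitative nuclease protection assay, relative to 0.2% DMSO vehicle, 6 h post-dose. Cells were primary human hepatocytes from two donors, treated across multiple concentrations; phase-contrast cytotoxicity noted yes/no.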

Assay [7] can be described thus: CCTE_Padilla_ZF_144hpf_TERATOSCORE: (Legacy) CCTE's 144 Hour Post-fertilization zebrafish Assay Teratoscore, Padilla Lab (AID 2283679; active = hit-call score of the fitted dose curve at least 0.9, where 1 is the maximum; inactive = score below 0.9;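 for AC50: zebrafish embryos with chorions exposed by immersion from 6-8 hpf to 5 dpf with daily renewal; teratogenicity score from eye scoring of death hatching and malformations at 144 hpf; higher score means more developmental defects relative to DMSO baseline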). Put shortly: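 Larvae scored by eye at 144 hpf for death, hatching and malformations after a day in clean Hanks'. Before that, daily-renewed exposure at 80 uM (0.4% DMSO, 26C) from roughly 6-8 hpf through 5 dpf, 4 embryos per chemical.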

Read-out in assay [8]: Cytochrome P450 3A4 (Homo sapiens) (UniProt P08684)
The assay can be described thus: CLD_CYP3A4_6hr: CellzDirect (CLD) Gene Expression Assay for xenobiotic metabolism (CYP3A4) at 6 hours (AID 2283680). Put shortly:
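CYP3A4 mRNA induction, 6 h after dosing of cultured primary human hepatocytes from two donors, read by quantitative nuclease protection (qNPA, chemiluminescence). Vehicle 0.2% DMSO as baseline; morphology-based cytotoxicity annotated yes/no.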

Read-out in assay [9]: xenobiotic metabolism (CYP1A2), CYP1A2 (gene 1544)
Description: CLD_CYP1A2_24hr: CellzDirect (CLD) Gene Expression Assay for xenobiotic metabolism (CYP1A2) at 24 hours (AID 2283683). The method in brief:
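CYP1A2 mRNA induction measured by quantitative nuclease protection (chemiluminescent) in human primary hepatocytes 24 h after multi-concentration chemical dosing with daily fresh solutions. DMSO (0.2%) baseline; positive-direction fitting; morphology-based cytotoxicity noted.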

Read-out in assay [10]: ABC Transporter (ABCB1), ABCB1 (gene 5243)
Description: CLD_ABCB1_24hr: CellzDirect (CLD) Gene Expression Assay for ABC Transporter (ABCB1) at 24 hours (AID 2283684). The method in brief: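 ABCB1 mRNA induction versus 0.2% DMSO vehicle was read by qNPA chemiluminescence at 24 h. Cultured human hepatocytes from two donor preparations received daily fresh dosing, and phase-contrast cytotoxicity calls were annotated alongside the data.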

Read-out in assay [11]: Cytochrome P450 2B6 (Homo sapiens) (UniProt P20813)
The assay can be described thus: CLD_CYP2B6_24hr: CellzDirect (CLD) Gene Expression Assay for xenobiotic metabolism (CYP2B6) at 24 hours (AID 2283686). Put shortly: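 qNPA chemiluminescent measurement of mRNA at 24 hours in human primary hepatocyte cultures from two donor preparations, with daily fresh dosing and 0.2% DMSO vehicle as baseline. Morphology-based cytotoxicity flagged yes/no.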

Read-out in assay [12]: Cytochrome P450 2C19 (Homo sapiens) (UniProt P33261)
The assay can be described thus: CLD_CYP2C19_24hr: CellzDirect (CLD) Gene Expression Assay for xenobiotic metabolism (CYP2C19) at 24 hours (AID 2283687).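 Note: activity means mRNA induction above DMSO vehicle baseline.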 Put shortly: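 CYP2C19 mRNA was quantified by qNPA chemiluminescence after 24 h of daily dosing of cultured human primary hepatocytes from two donors; vehicle was 0.2% DMSO, and increases over DMSO baseline were fitted.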

Read-out in assay [13]: alkyl and aryl transferase (GSTA2), GSTA2 (gene 2939)
The assay can be described thus: CLD_GSTA2_6hr: CellzDirect (CLD) Gene Expression Assay for alkyl and aryl transferase (GSTA2) at 6 hours (AID 2283666). The method in brief: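 GSTA2 transcript induction at 6 h, quantified by nuclease protection (qNPA) with chemiluminescent detection, in human liver primary hepatocytes exposed to several compound concentrations with 0.2% DMSO as baseline; phase-contrast morphology annotated apparent cytotoxicity.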

Read-out in assay [14]: organic anion transporter (SLCO1B1), SLCO1B1 (gene 10599)
Description: CLD_SLCO1B1_6hr: CellzDirect (CLD) Gene Expression Assay for organic anion transporter (SLCO1B1) at 6 hours (AID 2283668).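 Note: active means mRNA induction above DMSO baseline.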 The method in brief:
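SLCO1B1 mRNA induction measured 6 h after dosing by quantitative nuclease protection with chemiluminescent read-out, in human primary hepatocyte cultures given chemicals at several concentrations (vehicle 0.2% DMSO). Increase over DMSO baseline fitted; morphology-based cytotoxicity annotated yes/no.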

Read-out in assay [15]: xenobiotic metabolism (CYP1A1), CYP1A1 (gene 1543)
Description: CLD_CYP1A1_24hr: CellzDirect (CLD) Gene Expression Assay for xenobiotic metabolism (CYP1A1) at 24 hours (AID 2283673).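 Note: CYP1A1 mRNA level by quantitative nuclease protection with chemiluminescence.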 The method in brief: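 Transcript levels were read at 24 h by qNPA chemiluminescence in human liver primary cells. Cells got daily fresh dosing at multiple concentrations (vehicle 0.2% DMSO). Induction fitted upward against DMSO; phase-contrast cytotoxicity annotated.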

Read-out in assay [16]: Cytochrome P450 2C9 (Homo sapiens) (UniProt P11712)
The assay can be described thus: CLD_CYP2C9_24hr: CellzDirect (CLD) Gene Expression Assay for xenobiotic metabolism (CYP2C9) at 24 hours (AID 2283688). The method in brief: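 Induction of CYP2C9 mRNA was quantified by quantitative nuclease protection assay (chemiluminescence), gain of signal versus 0.2% DMSO vehicle, 24 h after dosing. Human primary hepatocytes (two donors) received fresh chemical daily at multiple concentrations; morphology-based cytotoxicity flagged yes/no.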

Read-out in assay [17]: Cytochrome P450 2C19 (Homo sapiens) (UniProt P33261)
Description: CLD_CYP2C19_6hr: CellzDirect (CLD) Gene Expression Assay for xenobiotic metabolism (CYP2C19) at 6 hours (AID 2283678). The method in brief:
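CYP2C19 transcript induction was quantified by quantitative nuclease protection assay with chemiluminescent read-out, 6 h after dosing. Cells were primary human hepatocytes from two donor preparations, given fresh dosing solutions daily in 0.2% DMSO vehicle. Activity was relative to DMSO.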

Read-out in assay [18]: glucuronosyltransferase (UGT1A1), UGT1A1 (gene 54658)
Description: CLD_UGT1A1_6hr: CellzDirect (CLD) Gene Expression Assay for glucuronosyltransferase (UGT1A1) at 6 hours (AID 2283672). Put shortly:
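UGT1A1 mRNA induction, read by quantitative nuclease protection assay, 6 h after dosing primary human hepatocytes (two donors, 0.2% DMSO vehicle). Gain of signal fitted relative to vehicle.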

Read-out in assay [19]: Cytochrome P450 2B6 (Homo sapiens) (UniProt P20813)
Description: CLD_CYP2B6_6hr: CellzDirect (CLD) Gene Expression Assay for xenobiotic metabolism (CYP2B6) at 6 hours (AID 2283677).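 Note: actives raise CYP2B6 transcript above DMSO baseline so AC50 marks an inducer.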 Put shortly: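 CYP2B6 transcript levels, read by chemiluminescent qNPA, were fitted for increase versus DMSO baseline; cultured human liver hepatocytes from two donor preparations were harvested 6 h after exposure to test chemicals at multiple concentrations.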

Each structure is given as a SMILES string. Where “and” joins values, the source holds several entries; their conditions need not be identical. Identical values can stand only once. Results filed as inconclusive are left out. More than one record can exist for a structure, and the calls need not agree. Calls of active or inactive are those of the source. Rule for the calls, unless noted: active = hit-call score of the fitted dose curve at least 0.9, where 1 is the maximum; inconclusive = response in the unintended direction; inactive = score below 0.9.

Sequence of Cytochrome P450 2C19 (Homo sapiens) (P33261 whole entry, looked up): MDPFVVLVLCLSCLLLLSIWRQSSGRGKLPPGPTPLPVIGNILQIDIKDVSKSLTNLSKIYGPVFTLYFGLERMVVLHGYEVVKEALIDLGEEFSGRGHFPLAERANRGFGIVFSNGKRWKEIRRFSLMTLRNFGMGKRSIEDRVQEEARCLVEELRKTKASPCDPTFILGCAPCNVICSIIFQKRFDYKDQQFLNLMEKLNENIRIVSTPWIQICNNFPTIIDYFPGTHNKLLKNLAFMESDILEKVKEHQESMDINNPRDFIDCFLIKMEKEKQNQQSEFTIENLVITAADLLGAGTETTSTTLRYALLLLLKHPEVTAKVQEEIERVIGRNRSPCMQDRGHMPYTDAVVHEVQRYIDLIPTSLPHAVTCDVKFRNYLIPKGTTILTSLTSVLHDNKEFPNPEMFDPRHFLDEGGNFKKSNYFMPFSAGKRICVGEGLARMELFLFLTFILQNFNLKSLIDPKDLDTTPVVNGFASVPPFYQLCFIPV
Sequence of Cytochrome P450 3A4 (Homo sapiens) (P08684 whole entry, looked up): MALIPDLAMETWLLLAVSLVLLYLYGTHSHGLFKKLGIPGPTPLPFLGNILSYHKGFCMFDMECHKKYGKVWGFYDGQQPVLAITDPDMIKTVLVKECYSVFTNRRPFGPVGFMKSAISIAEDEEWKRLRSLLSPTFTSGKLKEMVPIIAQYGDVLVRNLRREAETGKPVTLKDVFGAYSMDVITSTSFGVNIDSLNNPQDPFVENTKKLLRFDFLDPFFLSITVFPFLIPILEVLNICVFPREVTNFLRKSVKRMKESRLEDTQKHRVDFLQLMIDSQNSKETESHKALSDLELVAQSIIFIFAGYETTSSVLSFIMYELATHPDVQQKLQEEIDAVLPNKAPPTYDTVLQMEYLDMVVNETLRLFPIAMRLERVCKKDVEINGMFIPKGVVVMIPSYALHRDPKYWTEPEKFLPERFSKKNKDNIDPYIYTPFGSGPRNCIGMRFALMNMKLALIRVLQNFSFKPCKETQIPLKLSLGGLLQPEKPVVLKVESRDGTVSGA

Usually AC50 stands for the midpoint of the concentration-response curve, whichever way the signal moves. Take `COP(=O)(OC)OC=C(Cl)Cl`: the half-maximal activity concentration (AC50) in assay [1] is 1.9 µM (active); in [2], 21 µM (active); in assay [7] it was 53.8 µM (active). The molecule was classed as inactive in assay [3], in assay [4], in assay [5], in assay [6], in assay [8] and in assay [9]. In addition, the molecule was classed as inactive in [10], in assay [11] and in [12].
On to `CCC(C)(NC(=O)c1cc(Cl)c(C)c(Cl)c1)C(=O)CCl` (stereo unspecified), for which the molecule was called inactive in [1], in assay [13], in [14], in assay [15], in assay [6] and in [8]. For the same molecule, the outcome in [9], in assay [10], in assay [12] and in [16] was inactive. Besides, the half-maximal activity concentration (AC50) in assay [4] was 57.8 µM (active); in [7], 5.78 µM (active); in [11] it was 3.97 µM (active).
Turning to `CCN(CC)C(=O)SCc1ccc(Cl)cc1`, the result in assay [1], in assay [13], in assay [4], in assay [14], in [6] and in assay [17] was inactive. Besides, the call in [9], in [10] and in assay [12] was inactive. Moreover, the AC50 in assay [7] is 23.4 µM (active); in assay [8], 20 µM (active); in [11], 3.93 µM (active).
Take `CNC(=O)CSP(=S)(OC)OC`: the AC50 in [1] is 0.275 µM (active); in assay [2], 7.2 µM (active). Also, the call in assay [3], in assay [13], in assay [4], in assay [14], in [5] and in assay [18] was inactive. Further, the outcome in assay [6], in assay [17], in [7], in [8], in [9] and in assay [10] was inactive. Besides, the molecule was called inactive in assay [11] and in [12].
Regarding `CNC(=O)/C=C(\C)OP(=O)(OC)OC`, the outcome in assay [1], in assay [3], in [4], in assay [14], in assay [6] and in assay [7] was inactive. The molecule was called inactive in [9] and in [16]. The AC50 was 39.1 µM (active) in assay [2] and 0.000497 µM (active) in assay [11].
Regarding `COP(=S)(OC)Oc1ccc(SC)c(C)c1`, the half-maximal activity concentration (AC50) was 5.13 µM (active) in assay [1]; 34.3 µM (active) in assay [2]; 16.1 µM (active) in assay [7]; 9.72 µM (active) in [9]; 20 µM (active) in [11]. Moreover, the molecule was classed as inactive in assay [3] and in assay [8].
As for `Oc1cc(Cl)ccc1Oc1ccc(Cl)cc1Cl`, the call in [1], in [2], in [13], in [4], in assay [14] and in assay [5] was inactive. Further, the molecule was classed as inactive in assay [6], in assay [9], in [10] and in assay [11]. For the same molecule, the AC50 is 36.3 µM (active) and 21.6 µM (active) and 43.6 µM (active) in assay [2]; 13.1 µM (active) [middle of 4 runs] in assay [3]; 1.48 µM (active) and 4.99 µM (active) and 1.9 µM (active) in [7].
In the case of `CC1(c2ccc(Oc3ccccc3)cc2)OC(=O)N(Nc2ccccc2)C1=O` (stereo unspecified), the outcome in assay [1], in assay [13], in assay [4], in [14], in assay [5] and in assay [6] was inactive. Also, the molecule was called inactive in assay [17] and in assay [9]. Also, the AC50 was 2.45 µM (active) in assay [2]; 20.2 µM (active) in assay [3]; 3.89 µM (active) in [15]; 1.88 µM (active) in [19]; 0.172 µM (active) in [7].
